Assay results as given in the supplement of paper PMC8728848.
This is one part of a sample in which the strongest signals are shown more often than they occur.

Columns and labels:
Experiment in all cases: glycan array binding signal (z-score within array); higher = stronger binding
Conditions in all cases: glycan notation: IUPAC condensed, linker removed
[1] = biological target: Gal(b1-4)GlcNAc(b1-3)Gal(b1-4)GlcNAc(b1-3)Gal(b1-4)GlcNAc(b1-2)Man(a1-3)[Gal(b1-4)GlcNAc(b1-3)Gal(b1-4)GlcNAc(b1-3)Gal(b1-4)GlcNAc(b1-2)Man(a1-6)]Man(b1-4)GlcNAc(b1-4)GlcNAc
Method in brief: (§1)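 The Consortium for Functional Glycomics database supplied 3228 glycan arrays, of which those lacking an available protein sequence were dropped. The binding signal, a within-array Z-score, was averaged across arrays of the same protein sequence and across linkers. Negative scores can be read as non-binding.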

[2] = biological target: Gal(b1-4)GlcNAc(b1-3)Gal(b1-4)GlcNAc(b1-3)Gal(b1-4)GlcNAc(b1-3)Gal(b1-4)GlcNAc(b1-2)Man(a1-3)[Gal(b1-4)GlcNAc(b1-3)Gal(b1-4)GlcNAc(b1-3)Gal(b1-4)GlcNAc(b1-3)Gal(b1-4)GlcNAc(b1-2)Man(a1-6)]Man(b1-4)GlcNAc(b1-4)[Fuc(a1-6)]GlcNAc
Method in brief: as §1

[3] = biological target: Gal(b1-4)GlcNAc(b1-3)Gal(b1-4)GlcNAc(b1-3)Gal(b1-4)GlcNAc(b1-3)Gal(b1-4)GlcNAc(b1-2)[Gal(b1-4)GlcNAc(b1-3)Gal(b1-4)GlcNAc(b1-3)Gal(b1-4)GlcNAc(b1-3)Gal(b1-4)GlcNAc(b1-6)]Man(a1-6)[Gal(b1-4)GlcNAc(b1-3)Gal(b1-4)GlcNAc(b1-3)Gal(b1-4)GlcNAc(b1-3)Gal(b1-4)GlcNAc(b1-2)Man(a1-3)]Man(b1-4)GlcNAc(b1-4)[Fuc(a1-6)]GlcNAc
Method in brief: as §1

[4] = biological target: Gal(b1-4)GlcNAc(b1-3)Gal(b1-4)GlcNAc(b1-3)Gal(b1-4)GlcNAc(b1-3)Gal(b1-4)GlcNAc(b1-3)Gal(b1-4)GlcNAc(b1-2)Man(a1-3)[Gal(b1-4)GlcNAc(b1-3)Gal(b1-4)GlcNAc(b1-3)Gal(b1-4)GlcNAc(b1-3)Gal(b1-4)GlcNAc(b1-3)Gal(b1-4)GlcNAc(b1-2)Man(a1-6)]Man(b1-4)GlcNAc(b1-4)GlcNAc
Method in brief: as §1

[5] = biological target: Gal(b1-4)GlcNAc(b1-3)Gal(b1-4)GlcNAc(b1-3)Gal(b1-4)GlcNAc(b1-3)Gal(b1-4)GlcNAc(b1-3)Gal(b1-4)GlcNAc(b1-2)Man(a1-3)[Gal(b1-4)GlcNAc(b1-3)Gal(b1-4)GlcNAc(b1-3)Gal(b1-4)GlcNAc(b1-3)Gal(b1-4)GlcNAc(b1-3)Gal(b1-4)GlcNAc(b1-2)Man(a1-6)]Man(b1-4)GlcNAc(b1-4)[Fuc(a1-6)]GlcNAc
Method in brief: as §1

Gal6S(b1-3)GlcNAc6S = biological target: Gal6S(b1-3)GlcNAc6S
Method in brief: as §1

GalNAc(b1-4)GlcNAc = biological target: GalNAc(b1-4)GlcNAc
Method in brief: as §1

GalNAc3S(b1-4)GlcNAc = biological target: GalNAc3S(b1-4)GlcNAc
Method in brief: as §1

[6] = biological target: GlcNAc(a1-3)Gal(b1-4)GlcNAc
Method in brief: as §1

[7] = biological target: GlcNAc(b1-3)Gal(b1-4)GlcNAc(b1-3)Gal(b1-4)GlcNAc(b1-3)Gal(b1-4)GlcNAc(b1-3)Gal(b1-4)GlcNAc(b1-2)Man(a1-3)[GlcNAc(b1-3)Gal(b1-4)GlcNAc(b1-3)Gal(b1-4)GlcNAc(b1-3)Gal(b1-4)GlcNAc(b1-3)Gal(b1-4)GlcNAc(b1-2)Man(a1-6)]Man(b1-4)GlcNAc(b1-4)[Fuc(a1-6)]GlcNAc
Method in brief: as §1

GlcNAc(b1-3)GalNAc = biological target: GlcNAc(b1-3)GalNAc
Method in brief: as §1

Man(a1-2)Man(a1-3)Man = biological target: Man(a1-2)Man(a1-3)Man
Method in brief: as §1

Neu5Ac(a2-3)Gal = biological target: Neu5Ac(a2-3)Gal
Method in brief: as §1

[8] = biological target: Neu5Ac(a2-3)Gal(b1-3)GalNAc
Method in brief: as §1

[9] = biological target: Neu5Ac(a2-3)Gal(b1-3)GlcNAc(b1-3)Gal(b1-4)GlcNAc
Method in brief: as §1

[10] = biological target: Neu5Ac(a2-3)Gal(b1-3)[Neu5Ac(a2-6)]GlcNAc(b1-3)[Fuc(a1-3)[Gal(b1-4)]GlcNAc(b1-6)]Gal(b1-4)Glc
Method in brief: as §1

[11] = biological target: Neu5Ac(a2-3)Gal(b1-4)GlcNAc(b1-3)Gal(b1-4)GlcNAc(b1-3)Gal(b1-4)GlcNAc(b1-2)Man(a1-3)[Neu5Ac(a2-3)Gal(b1-4)GlcNAc(b1-3)Gal(b1-4)GlcNAc(b1-3)Gal(b1-4)GlcNAc(b1-2)Man(a1-6)]GalNAc
Method in brief: as §1

[12] = biological target: Neu5Ac(a2-3)Gal(b1-4)[Fuc(a1-3)]GlcNAc(b1-3)GalNAc
Method in brief: as §1

[13] = biological target: Neu5Ac(a2-3)Gal6S(b1-4)[Fuc(a1-3)]GlcNAc
Method in brief: as §1

[14] = biological target: Neu5Ac(a2-6)Gal(b1-3)GlcNAc(b1-3)[Gal(b1-4)GlcNAc(b1-6)]Gal(b1-4)Glc
Method in brief: as §1

[15] = biological target: Neu5Ac(a2-6)Gal(b1-4)GlcNAc(b1-2)Man(a1-6)[GlcNAc(b1-2)Man(a1-3)]Man(b1-4)GlcNAc(b1-4)GlcNAc
Method in brief: as §1

[16] = biological target: Neu5Ac(a2-6)Gal(b1-4)GlcNAc(b1-3)Gal(b1-4)[Fuc(a1-3)]GlcNAc(b1-3)Gal(b1-4)[Fuc(a1-3)]GlcNAc
Method in brief: as §1

Neu5Ac(a2-8)Neu5Ac = biological target: Neu5Ac(a2-8)Neu5Ac
Method in brief: as §1

[17] = biological target: Neu5Gc(a2-3)Gal(b1-3)[Fuc(a1-4)]GlcNAc
Method in brief: as §1

[18] = biological target: Neu5Gc(a2-3)Gal(b1-4)GlcNAc(b1-3)Gal(b1-4)GlcNAc(b1-2)Man(a1-3)[Neu5Gc(a2-3)Gal(b1-4)GlcNAc(b1-3)Gal(b1-4)GlcNAc(b1-2)Man(a1-6)]Man(b1-4)GlcNAc(b1-4)GlcNAc
Method in brief: as §1

B1: GS7807H-bfa-490-18-490 (Bacteroides fragilis) (protein)
chain: GNLEEMNIDPDNATQTHPKLLLTQICMNAFKRGTDGMYATKKVIQADGESADQYYKWTRGSFGYYDNLRNVQKMGEEAERVNAPVYTALTKFFRAYYFYELTLRFGDIPYSQALKGEKEEIYTPEYDAQEDVFAGILQELREADEILANDASVIDGDIIYNGNSTQWRKLINSFRLKVLMTLSNHTTVGNINIASEFKNIATNSPLMNSLADNGQLVYLDQQGNRYPQFNAQWSGYYMDDTFIQRMRERRDPRLFIFSAQTNKGKTEGKPIDDFSSYEGGDPAAPYSDAIIKVSEGTISPINDRFRTDPIVEPTMLMGYAELQQILAEAVVRGWISGNAQTYYEKGIRASFSFYETHAKDYAGYLNENAVAQYLKEPLVDFTQASGTEEQIERIIMQKYLVTFYQGNWDSFYEQLRTGYPDFRRPAGTEIPKRWMYPQGEYDNNGTNVETAITRQFGAGNDKINQATWWQKKS
In the case of B1, the “glycan array binding signal (z-score)” value [1] is reported as 2.19, the “glycan array binding signal (z-score)” value [2] is reported as 2.51 and the “glycan array binding signal (z-score)” value [3] is reported as 2.08. The “glycan array binding signal (z-score)” value [4] was 1.71, the “glycan array binding signal (z-score)” value [5] was 2.17 and the “glycan array binding signal (z-score)” value (Gal6S(b1-3)GlcNAc6S) was 1.52. The “glycan array binding signal (z-score)” value (GalNAc(b1-4)GlcNAc) was 0.462, the “glycan array binding signal (z-score)” value (GalNAc3S(b1-4)GlcNAc) was -0.743 and the “glycan array binding signal (z-score)” value [6] was -0.677. The “glycan array binding signal (z-score)” value [7] was 4.28, the “glycan array binding signal (z-score)” value (GlcNAc(b1-3)GalNAc) was -0.454 and the “glycan array binding signal (z-score)” value (Man(a1-2)Man(a1-3)Man) was 0.369. For the same binder, the “glycan array binding signal (z-score)” value (Neu5Ac(a2-3)Gal) was -0.022, the “glycan array binding signal (z-score)” value [8] was -0.368 and the “glycan array binding signal (z-score)” value [9] was -0.526. For the same binder, the “glycan array binding signal (z-score)” value [10] was -0.176, the “glycan array binding signal (z-score)” value [11] was 9.02 and the “glycan array binding signal (z-score)” value [12] was 5.66. For the same binder, the “glycan array binding signal (z-score)” value [13] was -0.29, the “glycan array binding signal (z-score)” value [14] was 0.078 and the “glycan array binding signal (z-score)” value [15] was -0.141. For the same binder, the “glycan array binding signal (z-score)” value [16] was -0.32, the “glycan array binding signal (z-score)” value (Neu5Ac(a2-8)Neu5Ac) was -0.459 and the “glycan array binding signal (z-score)” value [17] was -0.469. For the same binder, the “glycan array binding signal (z-score)” value [18] was -0.11.
